# Reference: the supplement of paper PMC4022240
# ± gives the standard deviation.
# T1: HaloTag-ATRX ADD domain (163-292)
# T1 chain: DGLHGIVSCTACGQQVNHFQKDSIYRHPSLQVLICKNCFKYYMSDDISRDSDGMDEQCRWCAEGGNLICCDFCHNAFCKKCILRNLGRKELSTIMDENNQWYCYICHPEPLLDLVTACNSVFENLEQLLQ
# How the values were obtained:
# Assay in all cases: peptide microarray binding signal (635 nm), min-max normalized on array (fraction of array maximum); higher = stronger binding
# Conditions in all cases: peptide region: H3 1-13
# [1] = target: T1, HaloTag-ATRX ADD domain (163-292)
# Experimental: (§1)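 Histone 13-mer peptides were synthesized as cellulose conjugates with a C-terminal 20-atom PEG linker and printed in triplicate on nitrocellulose. The sequence given is the unmodified backbone; PTMs (Kme1/2/3, Kac, Sph/Tph, Rme/Rme2a/Rme2s, Rcit) are listed in the label and the 'peptide modifications' condition. Slides were probed at 4 °C for 1 h with biotin-labelled (HQ)5-HaloTag reader fusions (ATRX-ADD, ING2-PHD) then streptavidin-Alexa647, or with rabbit histone antibodies then anti-rabbit Alexa647. The mean 635 nm signal of the triplicate spots was scaled 0-1 between the lowest and highest values on each array.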
# [2] = target: HaloTag-ING2 PHD (mouse Ing2 200-280)
# Experimental: as §1
# [3] = target: anti-H3K4me3 antibody ab8580
# Experimental: as §1
# [4] = target: anti-H3K9me3 antibody ab8898
# Experimental: as §1
# [5] = peptide modifications: H3R8me2a H3K9me2, binder concentration: 1:2,000 dilution
# [6] = peptide modifications: H3R8me2a H3K9me2, binder concentration: 1:10,000 dilution
# [7] = peptide modifications: H3R8me2a, binder concentration: 1:2,000 dilution
# [8] = peptide modifications: H3R8me2a, binder concentration: 1:10,000 dilution
# [9] = peptide modifications: H3R8me2s H3K9me3, binder concentration: 1:2,000 dilution
# [10] = peptide modifications: H3R8me2s H3K9me3, binder concentration: 1:10,000 dilution
# [11] = peptide modifications: H3R8me1 H3K9me3, binder concentration: 1:2,000 dilution
# [12] = peptide modifications: H3R8me1 H3K9me3, binder concentration: 1:10,000 dilution
# [13] = peptide modifications: H3R8me2s, binder concentration: 1:2,000 dilution
# [14] = peptide modifications: H3R8me2s, binder concentration: 1:10,000 dilution
binder,measurement,setting,value
ARTKQTARKSTGG [H3 1-13 A R T K Q T A Rme2a Kme2 S T G G],peptide microarray binding signal,"[1]; peptide modifications: H3R8me2a H3K9me2, binder concentration: 50 nM",0.0425 ± 0.0031
same,peptide microarray binding signal,"[1]; peptide modifications: H3R8me2a H3K9me2, binder concentration: 500 nM",0.0913 ± 0.0063
same,peptide microarray binding signal,"[2]; peptide modifications: H3R8me2a H3K9me2, binder concentration: 10 nM",0.044 ± 0.0014
same,peptide microarray binding signal,"[2]; peptide modifications: H3R8me2a H3K9me2, binder concentration: 100 nM",0.06 ± 0.0041
same,peptide microarray binding signal,[3]; [5],0.00357 ± 0.00013
same,peptide microarray binding signal,[3]; [6],0.00314 ± 4.6e-05
same,peptide microarray binding signal,[4]; [5],0.00355 ± 0.00032
same,peptide microarray binding signal,[4]; [6],0.00334 ± 0.00031
ARTKQTARKSTGG [H3 1-13 A R T K Q T A Rme2a K S T G G],peptide microarray binding signal,"[1]; peptide modifications: H3R8me2a, binder concentration: 50 nM",0.00959 ± 0.00045
same,peptide microarray binding signal,"[1]; peptide modifications: H3R8me2a, binder concentration: 500 nM",0.0248 ± 0.0019
same,peptide microarray binding signal,"[2]; peptide modifications: H3R8me2a, binder concentration: 10 nM",0.00812 ± 0.00091
same,peptide microarray binding signal,"[2]; peptide modifications: H3R8me2a, binder concentration: 100 nM",0.0181 ± 0.0056
same,peptide microarray binding signal,[3]; [7],0.00191 ± 0.00018
same,peptide microarray binding signal,[3]; [8],0.000799 ± 2.2e-05
same,peptide microarray binding signal,[4]; [7],0.000951 ± 7e-05
same,peptide microarray binding signal,[4]; [8],0.000634 ± 1.2e-05
ARTKQTARKSTGG [H3 1-13 A R T K Q T A Rme2s Kme3 S T G G],peptide microarray binding signal,"[1]; peptide modifications: H3R8me2s H3K9me3, binder concentration: 50 nM",0.0211 ± 0.0011
same,peptide microarray binding signal,"[1]; peptide modifications: H3R8me2s H3K9me3, binder concentration: 500 nM",0.0455 ± 0.0027
same,peptide microarray binding signal,"[2]; peptide modifications: H3R8me2s H3K9me3, binder concentration: 10 nM",0.0394 ± 0.0041
same,peptide microarray binding signal,"[2]; peptide modifications: H3R8me2s H3K9me3, binder concentration: 100 nM",0.0568 ± 0.0048
same,peptide microarray binding signal,[3]; [9],0.0739 ± 0.0089
same,peptide microarray binding signal,[3]; [10],0.0587 ± 0.011
same,peptide microarray binding signal,[4]; [9],0.468 ± 0.023
same,peptide microarray binding signal,[4]; [10],0.396 ± 0.02
ARTKQTARKSTGG [H3 1-13 A R T K Q T A Rme Kme3 S T G G],peptide microarray binding signal,"[1]; peptide modifications: H3R8me1 H3K9me3, binder concentration: 50 nM",0.398 ± 0.0051
same,peptide microarray binding signal,"[1]; peptide modifications: H3R8me1 H3K9me3, binder concentration: 500 nM",0.396 ± 0.0076
same,peptide microarray binding signal,"[2]; peptide modifications: H3R8me1 H3K9me3, binder concentration: 10 nM",0.0338 ± 0.011
same,peptide microarray binding signal,"[2]; peptide modifications: H3R8me1 H3K9me3, binder concentration: 100 nM",0.0759 ± 0.034
same,peptide microarray binding signal,[3]; [11],0.0426 ± 0.012
same,peptide microarray binding signal,[3]; [12],0.0253 ± 0.013
same,peptide microarray binding signal,[4]; [11],0.258 ± 0.015
same,peptide microarray binding signal,[4]; [12],0.171 ± 0.017
ARTKQTARKSTGG [H3 1-13 A R T K Q T A Rme2s K S T G G],peptide microarray binding signal,"[1]; peptide modifications: H3R8me2s, binder concentration: 50 nM",0.007899 ± 6.4e-05
same,peptide microarray binding signal,"[1]; peptide modifications: H3R8me2s, binder concentration: 500 nM",0.0258 ± 0.00046
same,peptide microarray binding signal,"[2]; peptide modifications: H3R8me2s, binder concentration: 10 nM",0.0129 ± 0.00049
same,peptide microarray binding signal,"[2]; peptide modifications: H3R8me2s, binder concentration: 100 nM",0.0364 ± 0.027
same,peptide microarray binding signal,[3]; [13],0.00759 ± 0.0043
same,peptide microarray binding signal,[3]; [14],0.00302 ± 0.00087
same,peptide microarray binding signal,[4]; [13],0.0037 ± 0.00057
same,peptide microarray binding signal,[4]; [14],0.00254 ± 0.00038
